Assay [1] can be described thus: qHTS assay to identify small molecule agonists of the sonic hedgehog signaling (Shh) pathway (AID 1259368).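 Also: NIH/3T3-derived 3T3Gli1-Luc cells carrying a stable Gli1-driven firefly luciferase reporter; series mostly up to about 92 µM; nearly all actives have a fitted effect of over 15% in size.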 The procedure, abridged: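 A Gli1 transcriptional response element controlled firefly luciferase in 3T3Gli1-Luc cells. Compounds and a positive control were added 4 hr after plating, and cells were incubated a further 24 hr at 37 C before luminescence detection.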

The nature of assay [2]: qHTS assay to identify small molecule antagonists of the sonic hedgehog signaling (Shh) pathway (AID 1259369). Also: nearly all actives have a fitted effect of over 45% in size. Also: potency is read from the fitted curve at half-maximal effect. Put shortly:
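For antagonist detection, the reporter line received test compounds together with conditioned medium, incubated 24hr at 37 C, 5% CO2, then luminescence was recorded following 30min room-temperature luciferase reagent incubation.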
For orientation: qHTS replaces the single test concentration by a dilution series.

The target of assay [3] is Estrogen receptor beta (Homo sapiens) (UniProt Q92731). Description: qHTS assay to identify small molecule agonists of the estrogen receptor beta (ER-beta) signaling pathway (AID 1259377; active = well fitted activation curve with a large enough effect in the signal ratio in the repeat runs, not every such curve was filed as active; the % refers to the signal ratio). Put shortly: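 Ratiometric beta-lactamase FRET read-out came after 2 h substrate loading at room temperature. It followed 16 h compound treatment at 37C of GripTite HEK293T cells carrying a UAS-bla reporter, plated in 2% charcoal-stripped FBS medium.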
Estrogen receptor beta (Homo sapiens), sequence (Q92731 whole entry, looked up): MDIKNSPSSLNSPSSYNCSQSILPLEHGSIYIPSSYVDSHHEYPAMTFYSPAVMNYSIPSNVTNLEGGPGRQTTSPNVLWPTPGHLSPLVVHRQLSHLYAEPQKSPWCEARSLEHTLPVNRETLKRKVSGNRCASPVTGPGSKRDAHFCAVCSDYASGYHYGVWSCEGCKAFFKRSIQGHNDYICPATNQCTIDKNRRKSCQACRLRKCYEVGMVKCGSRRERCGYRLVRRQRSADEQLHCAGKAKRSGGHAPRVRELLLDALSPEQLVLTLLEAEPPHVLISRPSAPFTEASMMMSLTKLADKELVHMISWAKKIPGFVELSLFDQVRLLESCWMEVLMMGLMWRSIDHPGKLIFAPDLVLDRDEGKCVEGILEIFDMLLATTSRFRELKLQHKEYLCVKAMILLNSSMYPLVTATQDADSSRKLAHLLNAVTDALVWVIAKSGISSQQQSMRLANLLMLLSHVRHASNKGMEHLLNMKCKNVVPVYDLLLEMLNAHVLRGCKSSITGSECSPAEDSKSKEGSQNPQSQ

The target is the same in assay [4]. Nature of the assay: qHTS assay to identify small molecule antagonists of the estrogen receptor beta (ER-beta) signaling pathway (AID 1259378; active = well fitted inhibition curve with a large enough effect in the signal ratio in the repeat runs, not every such curve was filed as active; the % refers to the signal ratio). The procedure, abridged: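 Antagonist mode: compounds added to beta-lactamase reporter HEK293T ER-beta-UAS cells stimulated with E2 (1nM final), 16 hr at 37C. LiveBLAzer B/G FRET substrate, 2 hours room temperature, fluorescence read-out.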

Assay [5] can be described thus: qHTS assay to identify small molecule agonists of the androgen receptor (AR) signaling pathway in the presence of an antagonist - cell viability counter screen (AID 1259379; active = well fitted curve in the direction sought with a large enough effect in the repeat runs; an effect the other way counts as inactive or inconclusive;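 also: MDA-kb2 human breast cancer cells carrying an MMTV luciferase reporter; series mostly up to about 92 µM; nearly all actives have a fitted effect of over 25% in size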). Put shortly: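 Seed MDA-kb2 at 3,000 cells/well; incubate 5 hr, 37C, 0% CO2. Add nilutamide to 3.0uM final, then pin compounds at 15 concentrations. Incubate 16 hr. Add CellTiter-Fluor at 15 hr, read fluorescence after 1 hr.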

Assay [6] in a line: qHTS assay to identify small molecule agonists of the estrogen receptor beta (ER-beta) signaling pathway - cell viability counter screen (AID 1259380; active = well fitted curve in the direction sought with a large enough effect in the repeat runs; an effect the other way counts as inactive or inconclusive; also: nearly all actives have a fitted effect of over 30% in size; also: potency is read from the fitted curve at half-maximal effect). Put shortly:
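CellTiter-Glo read, 30 min RT, same wells as bla assay; cells ER-beta-UAS-bla HEK293T; 16 hr compound, 37C; medium 2% charcoal-stripped FBS.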

A short description of assay [7]: qHTS assay to identify small molecule antagonists of the estrogen receptor beta (ER-beta) signaling pathway - cell viability counter screen (AID 1259382; active = well fitted curve in the direction sought with a large enough effect in the repeat runs; an effect the other way counts as inactive or inconclusive; also: nearly all actives have a fitted effect of over 55% in size; also: potency is read from the fitted curve at half-maximal effect). Put shortly: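 In this multiplexed counter screen, cells were seeded at 2,000 per well in medium with 2% charcoal-stripped FBS and incubated 6 hr before compound and 1nM final E2 were added. Sixteen hours later, ATP-based luminescence reported viability.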

In assay [8] the target is Estrogen receptor (Homo sapiens) (UniProt P03372). Description: qHTS assay to identify small molecule agonists of the estrogen receptor alpha (ER-alpha) signaling pathway in the presence of an antagonist (AID 1259383). Also: top concentration of the series differs between compounds; nearly all actives have a fitted effect of over 15% in size. The procedure, abridged: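 Stably transfected VM7Luc4E2 reporter cells, kept 5 days in charcoal-stripped serum, received ICI-182,780 at 10.0nM final before compound addition. Following 22hr incubation at 37C and 5% CO2, luciferase signal was read by luminescence.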
Estrogen receptor (Homo sapiens), sequence (P03372 whole entry, looked up): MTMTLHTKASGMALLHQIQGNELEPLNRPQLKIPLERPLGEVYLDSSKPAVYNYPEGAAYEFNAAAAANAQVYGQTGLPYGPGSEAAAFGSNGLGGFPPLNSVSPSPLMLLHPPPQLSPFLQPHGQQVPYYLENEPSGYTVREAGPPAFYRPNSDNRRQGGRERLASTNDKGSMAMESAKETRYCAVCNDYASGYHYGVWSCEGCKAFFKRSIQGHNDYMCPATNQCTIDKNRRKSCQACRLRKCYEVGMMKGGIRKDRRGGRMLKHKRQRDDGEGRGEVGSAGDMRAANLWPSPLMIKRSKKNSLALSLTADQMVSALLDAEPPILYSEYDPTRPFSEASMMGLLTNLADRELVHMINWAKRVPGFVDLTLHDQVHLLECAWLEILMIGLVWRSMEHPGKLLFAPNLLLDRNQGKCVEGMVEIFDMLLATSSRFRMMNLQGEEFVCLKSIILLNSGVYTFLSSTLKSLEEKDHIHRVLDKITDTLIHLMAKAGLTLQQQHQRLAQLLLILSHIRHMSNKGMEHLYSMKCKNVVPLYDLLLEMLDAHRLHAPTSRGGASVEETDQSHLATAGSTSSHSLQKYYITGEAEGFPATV

Assay [9] deals with Androgen receptor (Homo sapiens) (UniProt P10275). Nature of the assay: qHTS assay to identify small molecule agonists of the androgen receptor (AR) signaling pathway in the presence of an antagonist (AID 1259381). Also: nearly all actives have a fitted effect of over 15% in size. The procedure, abridged: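 Test compounds at 15 concentrations were incubated for 16hr with MDA-kb2 reporter cells in presence of 3.0uM nilutamide (final). Signal: ONE-Glo luciferase luminescence.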
Androgen receptor (Homo sapiens), sequence (P10275 whole entry, looked up): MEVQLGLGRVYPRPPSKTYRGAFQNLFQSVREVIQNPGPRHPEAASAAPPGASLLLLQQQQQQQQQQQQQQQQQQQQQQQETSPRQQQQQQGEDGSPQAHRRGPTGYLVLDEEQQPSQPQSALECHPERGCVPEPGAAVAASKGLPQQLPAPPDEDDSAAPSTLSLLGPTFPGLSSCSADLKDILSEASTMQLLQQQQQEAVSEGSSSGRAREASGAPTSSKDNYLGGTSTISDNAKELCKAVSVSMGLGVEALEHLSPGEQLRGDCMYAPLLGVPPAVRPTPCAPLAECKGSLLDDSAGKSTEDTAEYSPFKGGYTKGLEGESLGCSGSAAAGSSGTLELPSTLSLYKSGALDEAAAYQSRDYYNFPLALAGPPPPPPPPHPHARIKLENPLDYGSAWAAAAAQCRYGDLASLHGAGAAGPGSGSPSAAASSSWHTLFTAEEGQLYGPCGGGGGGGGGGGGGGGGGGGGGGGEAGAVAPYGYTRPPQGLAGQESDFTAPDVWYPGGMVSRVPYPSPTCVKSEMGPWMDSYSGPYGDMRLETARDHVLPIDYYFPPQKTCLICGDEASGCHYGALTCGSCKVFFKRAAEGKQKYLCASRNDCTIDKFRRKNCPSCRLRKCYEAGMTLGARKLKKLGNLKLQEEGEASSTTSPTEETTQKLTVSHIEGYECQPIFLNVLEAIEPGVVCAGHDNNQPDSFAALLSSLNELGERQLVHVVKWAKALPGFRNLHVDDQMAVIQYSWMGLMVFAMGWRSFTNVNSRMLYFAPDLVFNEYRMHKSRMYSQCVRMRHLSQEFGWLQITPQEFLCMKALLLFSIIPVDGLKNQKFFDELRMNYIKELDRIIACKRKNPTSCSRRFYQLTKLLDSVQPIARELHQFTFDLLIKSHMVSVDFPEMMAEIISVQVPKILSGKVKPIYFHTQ

The nature of assay [10]: qHTS assay to identify small molecule agonists or antagonists of the thyroid stimulating hormone receptor (TSHR) signaling pathway - wild type cell line counter screen (AID 1259384). Put shortly:
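Counter screen in untransfected Hek293: compounds (15-point titration, triplicate) plus phosphodiesterase inhibitor Ro20-1724 added after 18 h plating; 30 min RT. Intracellular cAMP via competitive d2/cryptate immunoassay, 1 h incubation.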

The values that follow come from PubChem BioAssay (Tox21).

“And” between values parts separate entries of the source, which are not always exact repeats. Equal entries are not always repeated. Inconclusive results are not listed. Where a structure was tested more than once in an assay, its records may differ in their call. The source made the active and inactive calls. Unless noted, calls follow the shape of the full dose curve.

On to `COc1ccc(CN2CCNCC2)c(OC)c1OC`, for which the compound was classed as inactive in assay [1] and in [4]. The Potency result in [2], in assay [3], in [5], in assay [6], in [7] and in [8] was “inactive” throughout.
Consider `N[C@@H](Cc1ccc(Oc2cc(I)c(O)c(I)c2)c(I)c1)C(=O)O`, for which the result in assay [1] and in assay [4] was inactive. Besides, the Potency entry in [2], in assay [3], in assay [5], in [6], in assay [7] and in [8] was “inactive” each time.
Take `CCNP(=S)(OC)O/C(C)=C/C(=O)OC(C)C` (centres undefined): the result in assay [1] and in assay [4] was inactive. For the same compound, the Potency entry in assay [2], in [3], in [5], in [6], in [7] and in assay [8] was “inactive” in each case.
`CCC(C)(C#N)N=NC(C)(C#N)CC` (centres undefined): the call in assay [1], in assay [4] and in [10] was inactive. The Potency entry in assay [2], in assay [3], in [5], in [6], in assay [9] and in assay [7] was “inactive” in each case. Besides, the Potency result in [8] is “inactive”.
On to `CC(C)N(Cc1ccccc1)C(=O)C(C)(C)C`, for which the compound was classed as inactive in assay [1], in assay [4] and in [10]. Moreover, the Potency result in assay [2], in [3], in [5], in assay [6], in [9] and in assay [7] was “inactive” each time.
`CC[C@@H](CO)NC(=O)[C@@H]1C=C2c3cccc4[nH]cc(c34)C[C@H]2N(C)C1`: the call in assay [1], in assay [4] and in assay [10] was inactive. Besides, the Potency entry in assay [2], in [3], in assay [5], in assay [6], in [9] and in [7] was “inactive” each time. The Potency result in assay [8] is “inactive”.
Take `CCC(CC)(CNC(=O)CCCO)c1cccc(OC)c1`: the compound was classed as inactive in assay [1], in assay [4] and in [10]. The Potency result in [2], in assay [3], in assay [5], in assay [6], in assay [9] and in assay [7] was “inactive” in each case. For the same compound, the Potency entry in [8] is “inactive”.
In the case of `C=CCCC#N`, the outcome in assay [1], in assay [4] and in [10] was inactive. Besides, the Potency entry in [2], in assay [3], in assay [5], in [6], in [7] and in assay [8] was “inactive” each time.
As to `Cn1c(CCCC(=O)O)nc2cc(N(CCCl)CCCl)ccc21`, the compound was called inactive in assay [1], in assay [4] and in assay [10]. Moreover, the Potency result in assay [2], in assay [3], in assay [5], in [6], in [7] and in assay [8] was “inactive” each time.
Consider `ClC(Cl)(Cl)Cl`, for which the compound was classed as inactive in assay [1], in [4] and in [10]. In addition, the Potency result in assay [2], in assay [3], in [5], in assay [6], in assay [7] and in [8] was “inactive” throughout.
In the case of `O=C(Cl)OCc1ccccc1`, the result in assay [1], in assay [4] and in [10] was inactive. Further, the Potency result in assay [2], in assay [3], in [5], in assay [6], in assay [7] and in assay [8] was “inactive” throughout.
With `CN(CCO)CCO`, the result in assay [1], in assay [4] and in assay [10] was inactive. For the same compound, the Potency result in [2], in [3], in assay [5], in assay [6], in assay [7] and in assay [8] was “inactive” each time.
Take `CCC(C)C(C)(COC(N)=O)COC(N)=O` (centres undefined): the compound was called inactive in assay [1], in [4] and in assay [10]. For the same compound, the Potency entry in [2], in assay [3], in [5], in assay [6], in assay [7] and in [8] was “inactive” in each case.
In the case of `C=CC1(C)OC(=O)N(c2cc(Cl)cc(Cl)c2)C1=O` (centres undefined), the compound was classed as inactive in assay [1], in [4] and in assay [10]. Moreover, the Potency was 21.6 µM (active) and inactive in assay [2]; 27.1 µM (active) and 21.7 µM (active) in [6]; 54.2 µM (active) and inactive in assay [7]. For the same compound, the Potency entry in assay [3], in assay [5] and in assay [8] was “inactive” each time.
Turning to `Clc1nc(Cl)nc(Nc2ccccc2Cl)n1`, the outcome in [1], in [4] and in [10] was inactive. Moreover, the Potency entry in assay [2], in assay [3], in assay [5], in assay [6], in assay [7] and in assay [8] was “inactive” in each case.
As to `CC(C)(O)C(Cl)(Cl)Cl`, the outcome in assay [1], in [4] and in [10] was inactive. Further, the Potency result in assay [2], in assay [3], in assay [5], in [6], in assay [7] and in [8] was “inactive” each time.
Consider `CC(O)CCl` (centres undefined), for which the result in [1], in assay [4] and in assay [10] was inactive. Further, the Potency result in [2], in assay [3], in assay [5], in [6], in assay [7] and in assay [8] was “inactive” in each case.
On to `CC(C)(C)C(=O)Cl`, for which the result in assay [1], in [4] and in assay [10] was inactive. Further, the Potency entry in [2], in assay [3], in [5], in [6], in [7] and in assay [8] was “inactive” each time.
Regarding `CC[C@H](N)c1ccccc1`, the call in [1], in assay [4] and in [10] was inactive. Also, the Potency result in assay [2], in [3], in assay [5], in [6], in assay [7] and in assay [8] was “inactive” each time.
`C=C(C)[C@H]1CN[C@H](C(=O)O)[C@H]1CC(=O)O`: the result in [1], in assay [4] and in assay [10] was inactive. The Potency entry in [2], in assay [3], in assay [5], in [6], in assay [7] and in [8] was “inactive” each time.
For the compound `O=C(Cl)C(Cl)(Cl)Cl`, the outcome in [1], in assay [4] and in [10] was inactive. Besides, the Potency result in assay [2], in assay [3], in assay [5], in assay [6], in [7] and in assay [8] was “inactive” each time.
For `CCOC(=O)C(Cl)Cc1cc(-n2nc(C)n(C(F)F)c2=O)c(F)cc1Cl` (centres undefined), the result in assay [1], in [4] and in assay [10] was inactive. Further, the Potency entry in assay [2], in assay [3], in assay [5], in [6], in [7] and in [8] was “inactive” throughout.
For `CC(C)[N+](C)(CCC(C(N)=O)(c1ccccc1)c1ccccc1)C(C)C`, the compound was classed as inactive in assay [1], in assay [4] and in assay [10]. The Potency entry in assay [2], in assay [3], in assay [5], in assay [6], in assay [7] and in [8] was “inactive” throughout.
`CN=CNc1ccc(C)cc1C`: the result in assay [1], in [4] and in [10] was inactive. In addition, the Potency entry in assay [2], in assay [3], in assay [5], in assay [6], in assay [7] and in assay [8] was “inactive” each time.
Consider `ClC1=C(Cl)C2(Cl)C(CBr)CC1(Cl)C2(Cl)Cl` (centres undefined), for which the outcome in [1], in assay [4] and in [10] was inactive. Also, the Potency entry in assay [2], in assay [3], in assay [5], in assay [6], in assay [7] and in assay [8] was “inactive” in each case.
Consider `S=C=S`, for which the compound was classed as inactive in assay [1], in assay [4] and in [10]. Also, the Potency entry in assay [2], in [3], in [5], in assay [6], in assay [7] and in assay [8] was “inactive” each time.
